Values without a mark were called inactive. Activity calls are given as the source filed them. Rule as the data show it, unless noted: active = inhibition above about 25%; inactive = the rest.
Key:
[1] = biological target: Nuclear receptor coactivator 1 (Homo sapiens) (UniProt Q15788); test: NCOA1 GAL4-fusion reporter inhibition – cell-based, luminescence, quadruplicate, confirmation (AID 588820;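 active = mean inhibition above 46.68%, the untreated control wells mean plus 3 SD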;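 also: 0% = DMSO wells and 100% = gossypol 36 µM treated wells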); settings: HEK293 GAL4-SRC1 luciferase reporter, at 3.6 µM, hits give high values
[2] = repression of VP16-driven luciferase reporter – cell-based, luminescence, high throughput, counter-screen for SRC1 inhibitor project (AID 588824); settings: cell-based VP16 transactivation luciferase luminescence; at 3.6 µM; hits give high values
[3] = tested on: transactivating tegument protein VP16 (Human herpesvirus 1); test: compounds suppressing VP16-driven luciferase signal – cell-based, luminescence, single concentration, counter-screen for SRC2 inhibitor project (AID 652007; in the data active = inhibition above about 36%); settings: cell-based VP16 transactivation luciferase reporter, at 8.9 µM, hits give high values
[4] = biological target: Nuclear receptor coactivator 2 (Homo sapiens) (UniProt Q15596); test: inhibition of GAL4-SRC2 driven luciferase expression – cell-based, luminescence, HEK293, triplicate, confirmation (AID 652008;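 active = mean inhibition above 46.5%, the solvent-only control mean plus 3 SD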;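 also: 0% = DMSO-treated cells and 100% = Gossypol at 36 µM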); settings: HEK293 GAL4-SRC2 luciferase reporter, at 8.9 µM, hits give high values
[5] = StAR promoter reporter inhibitors, counter-screen for LRH-1 inverse agonist project, cell-based, luminescence, high throughput (AID 651611; in the data active = inhibition above about 28%); settings: StAR promoter luciferase reporter counterscreen, at 3.6 µM, hits give high values
[6] = biological target: Nuclear receptor subfamily 5 group A member 2 (Homo sapiens) (UniProt O00482); test: NR5A2 activity suppression in reporter cells – cell-based, luminescence, confirmation (AID 651613; in the data active = inhibition above about 42%;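 also: HEK293T cells co-transfected with LRH-1 and StAR promoter luciferase reporter; 0% = vehicle wells and 100% = parental cells lacking receptor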); settings: cell-based LRH-1 luciferase reporter, inverse agonism; at 3.6 µM; hits give high values
[7] = biological target: Steroidogenic factor 1 (Homo sapiens) (UniProt Q13285); test: inverse agonism at SF1 nuclear receptor – cell-based, luminescence, high throughput, counter-screen for LRH-1 inverse agonist project (AID 651614; in the data active = inhibition above about 44%;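 also: cells cotransfected with StAR promoter reporter and SF1 expression vector; 0% = vehicle on cells with receptor and 100% = vehicle on cells lacking receptor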); settings: cell-based SF1 luciferase reporter, at 3.6 µM, hits give high values
[8] = compounds suppressing VP16-driven luciferase signal – cell-based, luminescence, high throughput, counter-screen for LRH-1 inverse agonist project (AID 651615; in the data active = inhibition above about 33%); settings: Gal4-VP16 luciferase reporter cells, at 3.6 µM, hits give high values

Chain of Nuclear receptor coactivator 1 (Homo sapiens) (Q15788 whole entry, looked up, the tested form may be a part): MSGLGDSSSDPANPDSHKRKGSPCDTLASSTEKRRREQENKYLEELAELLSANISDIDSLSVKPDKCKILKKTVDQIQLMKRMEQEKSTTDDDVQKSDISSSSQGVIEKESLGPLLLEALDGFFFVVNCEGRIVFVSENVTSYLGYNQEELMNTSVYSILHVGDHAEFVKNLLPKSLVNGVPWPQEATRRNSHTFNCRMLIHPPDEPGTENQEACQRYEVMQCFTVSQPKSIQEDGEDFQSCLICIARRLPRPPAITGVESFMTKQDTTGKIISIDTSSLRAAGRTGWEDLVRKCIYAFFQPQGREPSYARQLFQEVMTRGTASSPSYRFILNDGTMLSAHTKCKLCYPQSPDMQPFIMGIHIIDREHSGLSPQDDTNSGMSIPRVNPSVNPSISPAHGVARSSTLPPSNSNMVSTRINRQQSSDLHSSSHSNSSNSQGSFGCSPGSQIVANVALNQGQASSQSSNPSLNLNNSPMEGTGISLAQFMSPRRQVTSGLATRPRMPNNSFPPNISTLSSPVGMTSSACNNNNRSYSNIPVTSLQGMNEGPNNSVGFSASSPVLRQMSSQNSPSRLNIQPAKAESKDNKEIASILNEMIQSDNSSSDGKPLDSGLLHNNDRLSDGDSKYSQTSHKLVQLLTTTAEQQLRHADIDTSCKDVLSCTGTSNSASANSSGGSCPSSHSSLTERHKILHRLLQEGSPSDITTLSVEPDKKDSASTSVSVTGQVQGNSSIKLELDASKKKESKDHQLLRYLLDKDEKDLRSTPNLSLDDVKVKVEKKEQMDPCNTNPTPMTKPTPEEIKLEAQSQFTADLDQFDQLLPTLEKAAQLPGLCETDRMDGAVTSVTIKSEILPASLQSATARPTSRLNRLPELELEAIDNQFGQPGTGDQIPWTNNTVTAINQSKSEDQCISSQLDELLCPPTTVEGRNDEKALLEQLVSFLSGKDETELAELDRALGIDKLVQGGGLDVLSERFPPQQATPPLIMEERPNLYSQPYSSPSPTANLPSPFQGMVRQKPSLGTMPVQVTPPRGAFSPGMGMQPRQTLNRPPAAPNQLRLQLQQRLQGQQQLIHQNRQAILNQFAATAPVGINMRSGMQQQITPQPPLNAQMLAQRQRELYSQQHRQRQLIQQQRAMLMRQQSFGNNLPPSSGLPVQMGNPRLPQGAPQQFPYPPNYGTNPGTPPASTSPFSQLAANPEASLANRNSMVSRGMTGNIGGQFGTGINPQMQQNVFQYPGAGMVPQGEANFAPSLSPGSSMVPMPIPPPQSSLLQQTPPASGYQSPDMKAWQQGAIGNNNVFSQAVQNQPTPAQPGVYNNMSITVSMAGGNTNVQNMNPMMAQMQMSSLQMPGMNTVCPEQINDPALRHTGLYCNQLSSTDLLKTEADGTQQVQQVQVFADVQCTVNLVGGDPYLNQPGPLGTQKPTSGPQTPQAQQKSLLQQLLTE
Chain of Nuclear receptor coactivator 2 (Homo sapiens) (Q15596 whole entry, looked up, the tested form may be a part): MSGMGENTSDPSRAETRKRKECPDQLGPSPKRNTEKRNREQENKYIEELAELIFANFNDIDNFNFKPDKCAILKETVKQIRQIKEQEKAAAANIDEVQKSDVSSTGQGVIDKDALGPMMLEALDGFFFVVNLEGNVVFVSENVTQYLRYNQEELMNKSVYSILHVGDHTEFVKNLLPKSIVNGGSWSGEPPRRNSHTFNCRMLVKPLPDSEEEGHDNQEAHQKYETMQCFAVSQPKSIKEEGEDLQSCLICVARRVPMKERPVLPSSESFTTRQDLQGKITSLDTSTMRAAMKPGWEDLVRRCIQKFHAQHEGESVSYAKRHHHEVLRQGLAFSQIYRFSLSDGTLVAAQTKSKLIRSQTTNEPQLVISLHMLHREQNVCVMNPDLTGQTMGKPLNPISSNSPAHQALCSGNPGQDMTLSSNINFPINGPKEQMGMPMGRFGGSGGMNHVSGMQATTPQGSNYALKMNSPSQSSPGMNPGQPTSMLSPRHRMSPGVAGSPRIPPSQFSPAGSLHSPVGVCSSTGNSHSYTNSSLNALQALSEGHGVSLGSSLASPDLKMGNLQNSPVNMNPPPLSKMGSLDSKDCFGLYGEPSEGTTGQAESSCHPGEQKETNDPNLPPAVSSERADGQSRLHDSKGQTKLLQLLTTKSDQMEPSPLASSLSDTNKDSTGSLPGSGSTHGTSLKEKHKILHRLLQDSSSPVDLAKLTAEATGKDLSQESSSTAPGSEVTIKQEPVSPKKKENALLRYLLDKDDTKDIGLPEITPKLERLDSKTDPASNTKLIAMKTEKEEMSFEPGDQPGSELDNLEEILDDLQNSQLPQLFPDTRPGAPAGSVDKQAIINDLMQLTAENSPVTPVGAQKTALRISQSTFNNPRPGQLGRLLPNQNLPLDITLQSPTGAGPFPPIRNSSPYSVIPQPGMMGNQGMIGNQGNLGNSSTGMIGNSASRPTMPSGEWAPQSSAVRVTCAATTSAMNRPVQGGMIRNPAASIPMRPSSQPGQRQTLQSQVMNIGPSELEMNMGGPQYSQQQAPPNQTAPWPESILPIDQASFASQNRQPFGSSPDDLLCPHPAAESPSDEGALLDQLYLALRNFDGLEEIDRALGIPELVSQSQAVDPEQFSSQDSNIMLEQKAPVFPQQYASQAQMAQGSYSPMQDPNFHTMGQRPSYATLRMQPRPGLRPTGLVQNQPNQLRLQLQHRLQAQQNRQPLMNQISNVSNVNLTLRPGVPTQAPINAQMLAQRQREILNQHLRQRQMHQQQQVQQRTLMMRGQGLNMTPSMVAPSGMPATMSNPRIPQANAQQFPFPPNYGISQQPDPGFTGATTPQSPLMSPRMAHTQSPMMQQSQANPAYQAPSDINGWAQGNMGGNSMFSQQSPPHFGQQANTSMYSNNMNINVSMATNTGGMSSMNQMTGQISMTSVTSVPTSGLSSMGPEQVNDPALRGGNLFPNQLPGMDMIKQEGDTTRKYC
Chain of Nuclear receptor subfamily 5 group A member 2 (Homo sapiens) (O00482 whole entry, looked up): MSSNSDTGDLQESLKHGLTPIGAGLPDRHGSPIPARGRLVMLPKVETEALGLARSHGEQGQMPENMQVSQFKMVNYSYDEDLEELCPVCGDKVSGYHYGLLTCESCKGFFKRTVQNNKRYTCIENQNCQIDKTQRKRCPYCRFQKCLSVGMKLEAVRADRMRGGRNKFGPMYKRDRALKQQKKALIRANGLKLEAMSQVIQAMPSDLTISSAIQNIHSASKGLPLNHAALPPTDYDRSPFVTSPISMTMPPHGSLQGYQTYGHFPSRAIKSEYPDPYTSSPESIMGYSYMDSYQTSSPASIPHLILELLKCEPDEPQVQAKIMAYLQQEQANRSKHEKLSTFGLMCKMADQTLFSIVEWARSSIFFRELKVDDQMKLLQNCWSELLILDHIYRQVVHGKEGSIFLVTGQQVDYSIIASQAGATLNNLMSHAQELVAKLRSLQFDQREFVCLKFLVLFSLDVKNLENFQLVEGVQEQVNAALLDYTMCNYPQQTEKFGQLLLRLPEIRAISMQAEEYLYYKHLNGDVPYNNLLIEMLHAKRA
Chain of Steroidogenic factor 1 (Homo sapiens) (Q13285 whole entry, looked up, the tested form may be a part): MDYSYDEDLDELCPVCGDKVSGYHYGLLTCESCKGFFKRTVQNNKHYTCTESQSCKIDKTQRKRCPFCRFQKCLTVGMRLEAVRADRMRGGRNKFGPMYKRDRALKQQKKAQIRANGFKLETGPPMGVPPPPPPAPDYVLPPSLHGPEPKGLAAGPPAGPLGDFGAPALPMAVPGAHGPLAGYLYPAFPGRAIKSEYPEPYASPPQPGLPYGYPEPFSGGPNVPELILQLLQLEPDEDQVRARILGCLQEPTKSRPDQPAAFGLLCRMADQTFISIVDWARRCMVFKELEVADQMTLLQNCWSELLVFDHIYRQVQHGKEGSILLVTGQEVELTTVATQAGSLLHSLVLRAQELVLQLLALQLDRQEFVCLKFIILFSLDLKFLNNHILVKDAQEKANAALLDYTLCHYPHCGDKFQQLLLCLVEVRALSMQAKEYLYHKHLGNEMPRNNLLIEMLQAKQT

SMILES	inhibition [1] [%]	inhibition [2]	inhibition [3]	inhibition [4]	inhibition [5]	inhibition [6]	inhibition [7]	inhibition [8]
C=C1C(=O)C23C(O)C1CCC2C12COC3(O)C(O)C1C(C)(C)CCC2O (configuration not stated)	-16	-9.14%	2.43%	25.9%	–	–	–	–
Cc1nc2sc(C(N)=O)c(N)c2c(C)c1CC(=O)c1ccccc1	35.5	5.05%	-52.2%	19.1%	–	–	–	–
O=C1CCC2S/C(=C/Nc3ccc(C(F)(F)F)cc3)C(=O)N12 (configuration not stated)	15.1	6.56%	3.33%	66.4% (active)	–	–	–	–
O=C(Nc1nonc1NC(=O)c1cccs1)c1cccs1	-7.76	21.9%	–	–	30.2% (active)	64.1% (active)	66% (active)	52.7% (active)
COc1ccc(CNc2ncc(-c3ccc(F)cc3)n2C)c2ccccc12	41.3	-14.1%	24.8%	94.5% (active)	–	–	–	–
O=C(CCl)Nc1ccc(Oc2cnc3ccccc3n2)cc1	4.66	2.08%	19.5%	46.6% (active)	43.6% (active)	74.4% (active)	77.4% (active)	18.3%
C=C1C(=O)C23CCC4C(C)(C(=O)OC)CCCC4(C)C2CCC1(O)C3 (configuration not stated)	-0.73	53.7% (active)	83.1% (active)	98.2% (active)	67.4% (active)	70.5% (active)	82.1% (active)	74% (active)
CC(=O)N1CCCC(c2cc(C(=O)Nc3ccccc3)no2)C1 (configuration not stated)	-48.3	-15.3%	-36.7%	40.6%	–	–	–	–

From PubChem BioAssay
